An excerpt weighted towards active compounds, which were near 3.1% of everything screened.
LEDGF integ inh – blockers of LEDGF/p75-dependent integrase strand transfer – biochemical, TR-FRET, high throughput, primary screen. actives 0.64% (n = 370,000). inhibition, % at 3.7 µM. TR-FRET IN-LEDGF/p75 DNA integration, Eu/Cy5. HIV-1 integrase (with human LEDGF/p75). AID 743269, 2014;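 active = inhibition above the screen-wide mean plus 3 SD, cut at about 13% in these data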;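 note: signal is the Cy5 over europium emission ratio at 671 and 618 nm; 0% = plate median of compound wells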
UHRF1 binding – UHRF1 methylated DNA binding inhibitors, primary screen, counter-screen for MBD2 inhibitor project, biochemical, TR-FRET, human UHRF1, single concentration | UHRF1 binding to methylated oligo | inhibition, % at 4.4 µM | E3 ubiquitin-protein ligase UHRF1 (Homo sapiens), Q96T88 | actives 0.75% (n = 370,000); in the data active = inhibition above about 21%;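 note: UHRF1 SRA domain binding a hemimethylated CpG hairpin DNA probe; 0% = median of test compound wells and 100% = reference inhibitor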
Rin1-Abl PPI inh – inhibitors of Rin1-Abl protein binding, primary screen, biochemical, TR-FRET; Tyrosine-protein kinase ABL1 (Homo sapiens) + Ras and Rab interactor 1 (Homo sapiens), …; inhibition, % at 7.35 µM; actives 0.4% (n = 360,000); AID 588664, 2011; in the data active = inhibition above about 5%, passing the limit was not always enough
proKLK7 act – proKLK7 zymogen activators, primary screen, biochemical, fluorescence intensity | AID 652039, 2013 | Kallikrein-7 (Homo sapiens), P49862 | actives 0.9% (n = 370,000) | activation, % at 7 µM | purified proKLK7, EDANS-DABCYL substrate fluorescence; 100% is mature enzyme control, 0% vehicle;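 active = activation above the mean of all tested compounds plus 3 SD, computed per campaign excluding outliers beyond control limits, cut at about 13% in these data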
MBD2 DNA inh – inhibitors of MBD2 binding to methylated DNA, primary screen, biochemical, TR-FRET, DNA-binding domain, human | MBD2 binding to methylated oligonucleotide | actives 0.31% (n = 370,000) | AID 686964, 2013 | inhibition, % at 4.4 µM; in the data active = inhibition above about 13%
Neddylation inh – inhibitors of cullin neddylation, primary screen, biochemical, TR-FRET, uHTS, NAE and Ubc12; NEDD8-conjugating enzyme Ubc12 (Homo sapiens) + NEDD8-activating enzyme E1 regulatory …; calls only at 25 µM; actives 0.58% (n = 360,000); AID 651699, 2012; in the data active = inhibition above about 36%
Target sequence (P61081 whole entry, looked up): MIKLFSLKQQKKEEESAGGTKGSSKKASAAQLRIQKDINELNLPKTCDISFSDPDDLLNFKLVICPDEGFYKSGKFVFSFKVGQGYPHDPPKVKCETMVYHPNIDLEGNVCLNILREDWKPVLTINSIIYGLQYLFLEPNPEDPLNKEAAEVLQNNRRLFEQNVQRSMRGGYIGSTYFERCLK
Target sequence (Q13564 whole entry, looked up): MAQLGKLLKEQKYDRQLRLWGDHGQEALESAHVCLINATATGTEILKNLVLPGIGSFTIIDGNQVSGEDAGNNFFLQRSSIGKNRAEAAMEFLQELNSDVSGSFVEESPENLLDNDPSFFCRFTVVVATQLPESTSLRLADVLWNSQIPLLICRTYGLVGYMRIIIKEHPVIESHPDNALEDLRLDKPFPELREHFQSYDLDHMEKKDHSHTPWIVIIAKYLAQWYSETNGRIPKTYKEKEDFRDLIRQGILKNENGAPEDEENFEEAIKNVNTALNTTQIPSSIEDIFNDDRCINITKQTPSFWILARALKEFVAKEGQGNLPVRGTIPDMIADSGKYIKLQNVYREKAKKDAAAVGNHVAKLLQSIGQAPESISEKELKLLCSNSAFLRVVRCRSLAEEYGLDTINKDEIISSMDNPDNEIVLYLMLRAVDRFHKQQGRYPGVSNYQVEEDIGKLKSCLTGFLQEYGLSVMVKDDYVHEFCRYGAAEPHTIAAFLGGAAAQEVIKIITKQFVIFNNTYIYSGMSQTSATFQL
Rin1-Abl confirm – Rin1-Abl binding inhibitor retest, confirmation, biochemical, TR-FRET. purified proteins. AID 602124, 2011. actives 49% (n = 1,300). shares compounds with Rin1-Abl PPI inh. inhibition, % at 7.35 µM
GFP quench – GFP fluorescence inhibitors and quenchers, artefact control for Rin1-Abl interaction inhibitor project, biochemical; shares compounds with Rin1-Abl PPI inh; inhibitors/quenchers counterscreen; inhibition, % at 6.75 µM; actives 8.5% (n = 1,300); AID 602125, 2011;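 note: ABL1-eGFP fusion protein alone without its partner RIN1-SBP; 0% = protein with vehicle and 100% = wells lacking protein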
GFP quench dose – GFP fluorescence inhibitors and quenchers, dose response, artefact control for Rin1-Abl interaction inhibitor project, biochemical; GFP fluorescence interference/quenching counterscreen; AID 602182, 2012; IC50, µM; shares compounds with Rin1-Abl PPI inh; 230 tested, under 10 active; call rule not given here;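 note: ABL1-eGFP fusion protein alone without its RIN1 binding partner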
Numbers without * were called inactive; i = inactive; x = no result shown; + = active, no number; ! = a repeat was not active. Cut-off read from the data, not from the text of the source, unless noted: active = inhibition above about 6.5%; inactive = the rest.

SMILES	LEDGF integ inh	UHRF1 binding	Rin1-Abl PPI inh	proKLK7 act	MBD2 DNA inh	Neddylation inh	Rin1-Abl confirm	GFP quench	others
Cc1ncc(C[n+]2csc(C)c2C)c(N)n1	2	5	9.7*	1	5	i	-1	-3
O=C(CC1SCCNC1=O)Nc1cccc(C(F)(F)F)c1 (stereo not drawn)	-3	-2	7.8*	0	-1	i	4	0
OC[C@@H]1CN(Cc2ccc(-c3ccccc3)cc2)C[C@H](n2cnc3c(NC4CC4)ncnc32)O1	4	0	26*	1	-2	i	21*	-1	GFP quench dose=>68
CC(C)(C)NC(=O)c1ccc(NC(=O)c2ccccc2-c2ccccc2C(=O)O)cc1	1	-1	6.5*	-1	-7	i	0	1
Cc1cccc(OCCn2c(=O)oc3ccc(C)cc32)c1	-2	-2	5.8*	0	-7	i	-1	1
CC1(c2nnnn2Cc2ccccc2)CCSCC(=O)N1Cc1cccs1 (stereo not drawn)	-3	4	x	0	7	x	x	x
COc1ccc(/C=N/NC2=NS(=O)(=O)c3ccccc32)cc1	-5	2	-4	0	0	i	x	x
O=C(Nc1cccc(Cl)c1)Nc1cccc(C(=O)O)c1	-1	0	5.9*	0	2	i	-2	0
C=CCNC(=O)c1cccc2c1C(=O)c1ccc(N3CCCC3)cc1S2(=O)=O	1	-24	-11	0	-28	i	x	x
CCOC(=O)C1=C(C)Nc2nnnn2C1c1ccc(OC)c(Br)c1 (stereo not drawn)	-1	0	11*	-1	-4	i	-1	-1
CCOC(=O)C1=C(C)OC2(O)c3ccccc3C(=O)C12O (stereo not drawn)	12	5	22*	2	2	i	36*	0	GFP quench dose=>68
O=C(COC(=O)c1ccc[nH]c1=O)NC1CCCCCCC1	2	2	-4	0	0	i	x	x
NC(=O)c1ccsc1NC(=O)c1ccc(S(=O)(=O)N2CCCC2)cc1	0	1	-1	1	-3	i	x	x
COc1ccc(NC(=O)c2sc3nc(C)cc(C)c3c2N)c(OC)c1	3	-1	-1	0	-1	x	x	x
Oc1ccc(C2CNCCc3c2cc(O)c(O)c3Cl)cc1 (stereo not drawn)	-1	-2	18*!	0	-7	+!	30*	8.4*
CSc1ccc(CNC(=O)CCn2ccc3cc(S(=O)(=O)N4CCCC4)ccc32)cc1	1	-2	-1	0	-2	i	x	x
CCOC(=O)N1CCN(CCC(=O)Nc2ccc(C)c(Br)c2)CC1	2	-1	5.6*	0	-4	i	6	-1
COC(=O)c1ccc(Cn2ccc3ccc(-c4ccc5ccn(C(=O)C6CCCCC6)c5c4)cc32)cc1	-4	0	x	-2	1	x	x	x
NC(=O)C1=CN([C@@H]2O[C@H](COP(=O)(O)OP(=O)(O)OC[C@H]3O[C@@H](n4cnc5c(N)ncnc54)[C@H](O)[C@@H]3O)[C@@H](O)[C@H]2O)C=CC1	-6	-2	x	0	0	x	x	x
C(=C\c1ccccc1)/CN1CCN(C(c2cc3ccccc3o2)c2nnnn2-c2ccc3c(c2)OCCO3)CC1 (stereo not drawn)	2	15	0	0	-6	i	x	x
CCOC(=O)C1CC(=O)c2ccccc2C1c1ccccc1 (stereo not drawn)	0	-1	-1	-1	3	i	x	x
CCC(C)c1ccc(S(=O)(=O)N2CC(=O)Nc3ccccc32)cc1 (stereo not drawn)	0	-2	5.8*	1	-7	i	-1	1
CCCOC(=O)c1ccc(NC(=O)CCC(=O)OCC)cc1	0	1	10*	0	-4	i	14*	2
CC(C)CNc1ncnc2c1ncn2[C@H]1CN(Cc2ccc(Cl)cc2)C[C@@H](CO)O1	0	1	18*	0	-8	i	10*	-2
CCCCC[C@@H]1C=C(C(=O)O)[C@H](c2ccc(Cl)cc2)N1S(=O)(=O)c1ccc(C)cc1	4	-2	8.2*	0	2	i	-3	0
SMILES	LEDGF integ inh	UHRF1 binding	Rin1-Abl PPI inh	proKLK7 act	MBD2 DNA inh	Neddylation inh	Rin1-Abl confirm	GFP quench	others
Cc1ccccc1OCCNCC(C)O (stereo not drawn)	8	1	9.0*	0	1	i	-1	0
CC(=O)c1ccc(OCc2cc(C(=O)N3CCC[C@H]3CO)no2)cc1	1	2	11*	0	4	i	10*	-1
COc1ccc(CCNC(=O)c2cccs2)cc1OC	1	4	2	0	-7	i	x	x
COC(=O)/C(C(C)=O)=C(/C=C/C=C/N(C)C)N(C)C	4	4	0	0	5	i	x	x
Cc1cc2c(cc1C)NC(CC(=O)NCc1ccccc1)C(=O)N2 (stereo not drawn)	0	0	-8	0	-3	i	x	x
CCC(=O)c1cc2c(C)cc(=O)oc2c(C)c1OC	3	-1	-3	0	-8	i	x	x
Cc1nc2ccccc2n1C1CC(=O)N(N(C)C)C1=O (stereo not drawn)	-5	-2	3	0	-1	i	x	x
CN1C(=O)[C@@](O)(c2cccn2C)c2cc(Cl)ccc21	0	1	x	0	5	x	x	x
COc1ccccc1-c1csc(NC(=O)c2cc(-c3cccs3)nc3ccccc23)n1	-5	2	-4	-3	-1	x	x	x
Cc1nn2c(-c3ccco3)nnc2c2ccccc12	-1	-33	10*	-1	2	i	14*	-3

Source: PubChem
